According to PubChem BioAssay AID651871 (Sanford-Burnham Center for Chemical Genomics, 2012):
“And” between values parts separate entries of the source, which are not always exact repeats. Equal values may be shown once.

Test system: H9c2
Assay: protection of cardiomyocytes from stress damage, SAR follow-up, cell-based, panel, H9c2 and HL-1, ATP luminescence, set 2 (AID 651871);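 also: cells exposed to stressor for 2 h before ATP readout; reference of the scale not given here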
Details: H9c2/HL-1 cardiomyocytes, 2-deoxyglucose stress, with 2-deoxyglucose; run 8, at 79 µM (top of the series)

Row | Compound | activity (protection/inhibition)
1 | COc1ccc2nc(-c3cc(OC)c(OC)c(OC)c3)cc(C(=O)NCC(=O)Nc3ccc(C(C)=O)cc3)c2c1 | 83.5%
2 | COc1ccc2c(c1OC)C(=O)N1c3ccccc3C(=O)N(Cc3cccc(Cl)c3Cl)C21 (stereo not drawn) | 89.8% and 74.3% and -3.43%
3 | CCOC(=O)c1cccc(NC(=O)CNC(=O)c2cc(-c3cc(OC)c(OC)c(OC)c3)nc3ccccc23)c1 | 92.9%
